Here are results for 15 compounds from PubChem BioAssay (NCATS).

Results filed as inconclusive are left out. A number with no mark means an inactive call. Activity calls are given as the source filed them. Calls come from the whole dose curve; as a rule, active = well fitted inhibition curve with a large enough effect; inconclusive = small, poorly fitted or top-dose-only effect, or effect the other way; inactive = no such curve, though single readings can be large or run the other way.

The nature of the assay: High Content Imaging Cell-Based qHTS for Inhibitors of the mTORC1 Signaling Pathway in MEF Cells (AID 2667).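 Note: Tsc2-/- p53-/- MEFs stably re-expressing wild-type Tsc2 exposed 24 h.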 As to conditions: series mostly up to 38.3 µM; activity change, negative = inhibition: at the top concentration. The text has this: NIH Molecular Libraries Probe Production Centers Network [MLPCN]
NIH Chemical Genomics Center [NCGC]
Assay Submitter (PI): Blenis, John; Hoffman, Greg; Harvard University
NCGC Assay Overview: The mammalian target of rapamycin (mTOR) is an intracellular serine/threonine kinase Aberrant regulation of mTOR signaling plays a causative role in a number of human diseases, including cancer, benign tumors such as lymphangioleiomyomatosis (LAM) and Tuberous Sclerosis Complex (TSC), and metabolic diseases such as diabetes and obesity. This project aims to identify inhibitors of ribosomal protein S6 (rpS6) phosphorylation. The phosphorylation of rpS6 is a key event downstream of mTOR activation. The assay uses a phospho-specific antibody of phospho-rpS6 to detect inhibitors of mTOR activation. Mutations in the Tsc1 and Tsc2 genes are the underlying genetic lesions responsible for TSC, causing constitutive activation of the mTORC1 pathway and leading to profound effects on cell metabolism. Aberrant metabolism in cancer has recently received significant attention as a target to develop therapeutic agents in the treatment of cancer.1 As Tsc2-/- cells have lost the ability to respond to energy and growth factor deprivation, these cells are unable to properly down regulate cellular biosynthetic processes in response to metabolic stress, and are thus extremely sensitive to glucose deprivation-induced death.2 A central goal of this project is to explore the unique cell survival and metabolic properties of cells with Tsc1 or Tsc2 by screening for compounds that selectively target the Tsc2-/- MEFs by screening both Tsc2-/- and WT MEF cell lines. We hope to better understand these aspects of TSC physiology in order to exploit them for therapeutic benefit.
NCGC IN Cell Assay Protocol:
For quantitative high throughput analysis of mTORC1 signaling, we developed a cell-based assay for immuno-fluorescence based detection of rpS6 phosphorylation on the Acumen Explorer that will be used a platform for the primary small molecule screen. Mouse embryonic fibroblasts (MEFs) are cultured in 1536-well plates using DMEM + 10% FBS. Twenty-four hrs after plating, test compounds (solubilized in DMSO) are delivered and incubated with the cells for 24 hrs at 37 degree Celsius. Following the incubation, media with compound is aspirated and the cells are fixed in 4% paraformaldehyde (PFA) containing PBS + 0.2% TX-100. Next, PFA is aspirated, cells are washed two times with PBS plus 0.2% TX-100 and the cells are blocked for 1 hr at room temperature (blocking buffer: LiCOR Blocking Buffer plus 0.2% TX-100). This is followed by aspiration and staining with Alexa-488 conjugated-phospho-rpS6 Ser235/236 antibody for 2 hours at room temperature (Cell Signaling Technology # 4803, 1:50 dilution in blocking buffer). Cells are washed two times with PBS plus 0.2% TX-100, and stained with 10 uM propidium iodide (PI) for 20-25 minutes for cell number measurement (1:500 dilution of Hoescht staining is also added for IN Cell imaging). Active wells which are selected (based on Acumen results) are imaged on the IN Cell 1000 (GE Healthcare) using the D360/40X and HQ480/40X excitation filters for the Hoechst and Alexa-488 cytoplasmic stains, respectively. The fluorescence emission filters used were HQ460/40M and HQ535/50M for the Hoechst and Alexa-488 cytoplasmic stains, respectively. The normalized phospho-S6 staining is calculated as the ratio of […] for the single concentration rapamycin control ([…] nM) and DMSO columns. […] Inhibition of the pathway is defined based on the normalized phospho-S6 intensity in rapamycin treated cells. Each treatment is reported as the % positive cells in the well, where thresholds are defined by selecting wells with the highest and lowest signal and differentiating between the % non-active and % active populations. […]
(qHTS replaces the single test concentration by a dilution series.)
Turning to `CN1C(=O)CCS(=O)(=O)C1c1ccc(Cl)cc1` (stereo not given), the “activity change, negative = inhibition” value is -100%.

Take `O=C(O)CCCc1ccc(N(CCCl)CCCl)cc1`: the “activity change, negative = inhibition” value is -100%.

For the compound `CC(NC(C)(C)C)C(=O)c1cccc(Cl)c1` (stereo not given), the “activity change, negative = inhibition” value was -100%.

Turning to `O=C(CCCN1CCC2(CC1)C(=O)NCN2c1ccccc1)c1ccc(F)cc1`, the “activity change, negative = inhibition” value is -100%.

Turning to `CC(C)N(CCC(C(N)=O)(c1ccccc1)c1ccccn1)C(C)C` (stereo not given), the outcome was inactive.

With `C=C(C)[C@H]1CN[C@H](C(=O)O)[C@H]1CC(=O)O`, the “activity change, negative = inhibition” value is -100%.

Take `CC(C)(C)NCC(O)c1ccccc1Cl` (stereo not given): the “activity change, negative = inhibition” value is -100%.

In the case of `CC(C)c1cccc(C(C)C)c1O`, the “activity change, negative = inhibition” value was -100%.

In the case of `COc1ccc2c(c1OC)C(=O)O[C@H]2[C@@H]1c2cc3c(cc2CCN1C)OCO3`, the “activity change, negative = inhibition” value was -100%.

As to `CCC1(c2ccc(N)cc2)CCC(=O)NC1=O` (stereo not given), the “activity change, negative = inhibition” value is -100%.

Turning to `O=P1(N(CCCl)CCCl)NCCCO1` (stereo not given), the “activity change, negative = inhibition” value is -100%.

With `O=c1[nH]oc2c1CCNC2`, the “activity change, negative = inhibition” value is -100%.

Consider `CCCCC/C=C\C/C=C\C/C=C\C/C=C\CCCC(=O)NCC(=O)O`, for which the “activity change, negative = inhibition” value is -100%.

Take `NCCc1ccc(O)cc1`: the “activity change, negative = inhibition” value was -100%.

On to `Cc1ncsc1CCCl`, for which the “activity change, negative = inhibition” value is -100%.
